# Values without a mark were called inactive.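 How the source made its calls: active = AUC reduced over 20% with Padj below 0.05 in at least 2 of 3 replicates; inactive = otherwise.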
# What was measured:
# Assay in all cases: growth AUC relative to DMSO control (median of replicates) (fraction); higher = more growth (less inhibition), active = hit call of the paper
# Conditions in all cases: 20 µM; 24 h
# Akkermansia muciniphila = tested on: Akkermansia muciniphila
# Procedure, shortened: (§1)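 In round-bottom 96-well plates sealed with pierced gas-permeable seals, gut bacterial monocultures in mGAM were grown anaerobically at 37 °C from OD600 0.05 with 20 µM compound (1% DMSO). OD600 readings were taken hourly for 24 h, and the minimum OD was set to 0. Area under the growth curve was then normalised to the plate median of solvent-only wells, or to row and column medians on the industrial chemical plate. The value given is the median of three biological replicates grown on separate days.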
# Bacteroides caccae = tested on: Bacteroides caccae
# Procedure, shortened: as §1
# Bacteroides clarus = tested on: Bacteroides clarus
# Procedure, shortened: as §1
# Bacteroides dorei = tested on: Bacteroides dorei
# Procedure, shortened: as §1
# Bacteroides stercoris = tested on: Bacteroides stercoris
# Procedure, shortened: as §1
# [1] = tested on: Bacteroides thetaiotaomicron
# Procedure, shortened: as §1
# Bacteroides uniformis = tested on: Bacteroides uniformis
# Procedure, shortened: as §1
# [2] = tested on: Bifidobacterium longum subsp. longum
# Procedure, shortened: as §1
# Clostridium difficile = tested on: Clostridium difficile
# Procedure, shortened: as §1
# Collinsella aerofaciens = tested on: Collinsella aerofaciens
# Procedure, shortened: as §1
Compound,growth AUC (Akkermansia muciniphila),growth AUC (Bacteroides caccae),growth AUC (Bacteroides clarus),growth AUC (Bacteroides dorei),growth AUC (Bacteroides stercoris),growth AUC [1],growth AUC (Bacteroides uniformis),growth AUC [2],growth AUC (Clostridium difficile),growth AUC (Collinsella aerofaciens)
Oc1ccc(C(c2ccc(O)cc2)(C(F)(F)F)C(F)(F)F)cc1,1.03,0.63 (active),0.464 (active),0.154 (active),0.0109 (active),0.679 (active),0.686 (active),0.924,0.966,0.894
CNC(=O)ON=C(C)C(C)SC (stereo not given),1.1,0.726 (active),1.03,0.983,1.3,0.916,0.838,1.03,0.927,0.979
CCc1cccc(C)c1N(C(=O)CCl)C(C)COC (stereo not given),1.03,0.884,1.01,0.995,1.26,1,0.935,1.07,0.979,1.02
CCCCCCCCCCCCC1=C(OC(C)=O)C(=O)c2ccccc2C1=O,1.04,0.926,0.934,0.969,0.988,0.996,0.987,0.827,0.926,0.0278 (active)
CCO/N=C(\CC)C1=C(O)CC(c2c(C)cc(C)cc2C)CC1=O (stereo not given),1.1,0.821,1,0.999,0.97,0.986,0.962,1.05,0.969,0.943
COP(=S)(OC)Oc1ccc(Sc2ccc(OP(=S)(OC)OC)cc2)cc1,0.994,0.986,1.04,0.979,1.08,1.04,0.968,0.94,0.996,0.992
O=C(O)c1c(Cl)ccc2cc(Cl)cnc12,0.898,1,0.983,0.992,0.987,1.02,1,0.961,0.959,0.947
COc1cc(OC)nc(NC(=O)NS(=O)(=O)c2ncccc2C(=O)N(C)C)n1,1,0.94,0.98,0.957,1.11,1.01,1.01,0.96,1,0.965

# — the supplement of paper PMC12669032
